Experimental data as given in PubChem BioAssay (Tox21).
“And” between values parts separate entries of the source, which are not always exact repeats. Equal entries are not always repeated. Results filed as inconclusive are left out. A structure can be active in one record and inactive in another. The source made the active and inactive calls. Unless noted, calls come from the whole dose curve; as a rule, active = well fitted curve in the direction sought with a large enough effect in the repeat runs; inconclusive = weak or mixed curves; inactive = no such curve, though single readings can be large; an effect the other way counts as inactive or inconclusive.

Tests used:
[1] = A CellTox Green Cytotoxicity Assay to monitor cytotoxicity in HepG2 cells - 8 hour (AID 1224890); note: nearly all actives have a fitted effect of over 45% in size; note: potency is the fitted concentration of half-maximal effect
In short: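 HepG2 cells were seeded together with the CellTox Green dye at 600 cells/well, left 5 h at 37 C/5% CO2, then given compounds in DMSO. Fluorescence from dye bound to dead-cell DNA was read repeatedly over 40 h of treatment at 37 C.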

[2] = qHTS assay to identify small molecule antagonists of the estrogen receptor alpha (ER-alpha) signaling pathway using the BG1 cell line in the presence of 0.1 nM 17-beta-estradiol - cell viability counter screen (AID 1259241); note: nearly all actives have a fitted effect of over 40% in size; note: potency is the fitted concentration of half-maximal effect
In short: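 Viability in VM7Luc4E2 cells after 22 hr compound exposure under 0.1 nM 17beta-estradiol stimulation, by CellTiter-Fluor.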

[3] = biological target: Estrogen receptor (Homo sapiens) (UniProt P03372); assay: qHTS assay to identify small molecule antagonists of the estrogen receptor alpha (ER-alpha) signaling pathway using the BG1 cell line in the presence of 0.1 nM 17-beta-estradiol (AID 1259244); note: nearly all actives have a fitted effect of over 50% in size; note: potency is the fitted concentration of half-maximal effect
Chain of Estrogen receptor (Homo sapiens) (P03372 whole entry, looked up): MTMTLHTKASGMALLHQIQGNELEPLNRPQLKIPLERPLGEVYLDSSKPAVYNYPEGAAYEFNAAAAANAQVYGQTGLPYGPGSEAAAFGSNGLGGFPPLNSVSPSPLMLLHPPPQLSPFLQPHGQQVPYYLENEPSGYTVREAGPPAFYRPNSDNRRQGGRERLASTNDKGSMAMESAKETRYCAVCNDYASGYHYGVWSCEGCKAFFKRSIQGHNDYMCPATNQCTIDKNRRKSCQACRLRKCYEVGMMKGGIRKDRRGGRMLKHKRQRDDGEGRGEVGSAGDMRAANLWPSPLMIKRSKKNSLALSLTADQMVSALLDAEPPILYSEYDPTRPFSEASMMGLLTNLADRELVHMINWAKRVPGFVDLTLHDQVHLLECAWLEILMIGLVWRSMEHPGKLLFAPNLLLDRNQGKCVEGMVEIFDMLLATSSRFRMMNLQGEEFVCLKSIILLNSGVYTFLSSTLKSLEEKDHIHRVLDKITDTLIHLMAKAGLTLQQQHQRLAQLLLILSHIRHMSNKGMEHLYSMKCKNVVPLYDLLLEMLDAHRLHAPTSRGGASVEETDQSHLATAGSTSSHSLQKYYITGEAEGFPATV
In short: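 VM7Luc4E2 cells (endogenous full-length ER-alpha, stable 4xERE-luciferase) were grown 5 days in phenol red-free medium with charcoal-stripped FBS, then exposed 22 h at 37C to compounds plus 0.1 nM (final) 17beta-estradiol; ONE-Glo luminescence read-out.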

[4] = qHTS assay to identify small molecule phospholipidosis (PLD) inducers (AID 1259344; active = well fitted curve in the direction sought with a large enough effect; an effect the other way counts as inactive or inconclusive; note: potency is the fitted concentration of half-maximal effect)
In short: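 Phospholipidosis is scored by imaging LipidTOX-stained pits in HepG2 cells exposed to compound for 24 h at 37 C; pit counts and integrated intensities per well and per cell serve as outputs.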

[5] = qHTS assay to identify small molecule HDAC inhibitors (AID 1259364); note: top concentration of the series differs between compounds; nearly all actives have a fitted effect of over 45% in size
In short: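 Wild-type HCT-116 cells were plated overnight, exposed to compounds for 2 h at 37 °C, then given HDAC-Glo class I/II luminogenic reagent for 30 min at room temperature before luminescence was read.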

[6] = qHTS assay to identify small molecule HDAC inhibitors - cell viability counter screen (AID 1259365); note: series mostly up to about 92 µM; nearly all actives have a fitted effect of over 50% in size
In short: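 Cytotoxicity was gauged in wild-type HCT-116 cells after a brief 2hr treatment with DMSO-dissolved compounds at 37C and 5% CO2, using CellTiter-Glo luminescence developed for 30min at room temperature.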

[7] = qHTS assay to identify small molecule agonists of the sonic hedgehog signaling (Shh) pathway - cell viability counter screen (AID 1259366); note: nearly all actives have a fitted effect of over 50% in size; note: potency is the fitted concentration of half-maximal effect
In short: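 Stable Gli1-Luc NIH/3T3 clone, 2,000 cells/well. Compound exposure 24hr at 37C. Read-out: CellTiter-Fluor fluorescence.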

[8] = qHTS assay to identify small molecule antagonists of the sonic hedgehog signaling (Shh) pathway - cell viability counter screen (AID 1259367); note: nearly all actives have a fitted effect of over 55% in size; note: potency is the fitted concentration of half-maximal effect
In short: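 Cells: 3T3 Gli1-Luc, 2,000/well, 4 hr pre-incubation. Compounds in DMSO, then conditioned medium. Incubation 24 hr, 37C, 5% CO2. CellTiter-Fluor at 23 hr, 1 hr, fluorescence.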

[9] = qHTS assay to identify small molecule agonists of the sonic hedgehog signaling (Shh) pathway (AID 1259368; calls by dose curve; note: series mostly up to about 92 µM; nearly all actives have a fitted effect of over 15% in size)
In short: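 NIH/3T3-derived 3T3Gli1-Luc cells carrying a stably integrated Gli1 response element–firefly luciferase reporter were plated, left 4 hr at 37 C, then given compounds in DMSO for 24 hr. Luminescence was read 30 min after adding luciferase reagent.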

[10] = qHTS assay to identify small molecule agonists of the estrogen receptor beta (ER-beta) signaling pathway - cell viability counter screen (AID 1259380); note: nearly all actives have a fitted effect of over 30% in size; note: potency is the fitted concentration of half-maximal effect
In short: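 ER-beta-UAS-bla HEK293T cells in medium with 2% charcoal-stripped FBS were preincubated 6 hr at 37C, dosed with compound in DMSO for 16 hr, then after the bla read, CellTiter-Glo was added for 30 min at room temperature; luminescence recorded.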

[11] = qHTS assay to identify small molecule antagonists of the estrogen receptor beta (ER-beta) signaling pathway - cell viability counter screen (AID 1259382); note: nearly all actives have a fitted effect of over 55% in size; note: potency is the fitted concentration of half-maximal effect
In short: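 ER-beta-UAS-bla HEK293T cells (2,000/well, 2% charcoal-stripped FBS) were pre-incubated 6 hr at 37C, then given compound plus 1nM final 17-beta-estradiol for 16 hr. Viability was read in the same wells by CellTiter-Glo luminescence after 30 min at room temperature.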

[12] = qHTS assay to identify small molecule agonists or antagonists of the thyroid stimulating hormone receptor (TSHR) signaling pathway - wild type cell line counter screen (AID 1259384; calls by dose curve)
In short: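 Counter screen in untransfected Hek293: compounds (15-point titration, triplicate) plus phosphodiesterase inhibitor Ro20-1724 added after 18 h plating; 30 min RT. Intracellular cAMP via competitive d2/cryptate immunoassay, 1 h incubation.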

[13] = qHTS assay to identify small molecule antagonists of the sonic hedgehog signaling (Shh) pathway (AID 1259369; calls by dose curve; note: nearly all actives have a fitted effect of over 45% in size; note: potency is the fitted concentration of half-maximal effect)
In short: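 NIH/3T3-derived 3T3Gli1-Luc cells with stably integrated Gli1-Luc reporter were preincubated 4hr at 37 C, then given compounds in DMSO plus Shh conditioned medium and incubated 24hr. Firefly luciferase luminescence read after 30min reagent at room temperature.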

[14] = biological target: Estrogen receptor beta (Homo sapiens) (UniProt Q92731); assay: qHTS assay to identify small molecule agonists of the estrogen receptor beta (ER-beta) signaling pathway (AID 1259377; active = well fitted activation curve with a large enough effect in the signal ratio in the repeat runs, not every such curve was filed as active; the % refers to the signal ratio)
Chain of Estrogen receptor beta (Homo sapiens) (Q92731 whole entry, looked up): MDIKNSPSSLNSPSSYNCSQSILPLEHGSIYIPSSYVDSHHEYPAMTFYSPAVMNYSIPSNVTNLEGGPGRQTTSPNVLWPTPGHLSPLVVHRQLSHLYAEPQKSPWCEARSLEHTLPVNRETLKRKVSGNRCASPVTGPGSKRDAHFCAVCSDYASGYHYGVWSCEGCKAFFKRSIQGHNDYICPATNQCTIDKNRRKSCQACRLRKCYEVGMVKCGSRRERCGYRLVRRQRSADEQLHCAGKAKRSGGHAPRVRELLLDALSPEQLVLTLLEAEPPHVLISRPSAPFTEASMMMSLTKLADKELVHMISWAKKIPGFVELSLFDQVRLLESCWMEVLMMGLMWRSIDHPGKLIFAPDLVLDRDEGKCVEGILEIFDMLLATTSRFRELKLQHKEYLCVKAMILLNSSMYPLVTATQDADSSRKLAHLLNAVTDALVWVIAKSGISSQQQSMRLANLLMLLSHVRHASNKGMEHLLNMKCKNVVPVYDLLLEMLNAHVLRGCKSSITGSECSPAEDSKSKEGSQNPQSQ
In short: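 Measured by fluorescence intensity from a B/G FRET beta-lactamase substrate (2 h, room temperature) in ER-beta-UAS-bla HEK293T cells treated with DMSO-dissolved compounds for 16 hr at 37C and 5% CO2.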

[15] = biological target: Estrogen receptor (Homo sapiens) (UniProt P03372); assay: qHTS assay to identify small molecule agonists of the estrogen receptor alpha (ER-alpha) signaling pathway in the presence of an antagonist (AID 1259383; calls by dose curve; note: top concentration of the series differs between compounds; nearly all actives have a fitted effect of over 15% in size)
In short: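 VM7Luc4E2 cells (endogenous full-length ER-alpha, 4×ERE-luciferase) were precultured 5 days in phenol red-free medium with 10% charcoal-stripped FBS, given 10.0nM ICI-182,780 (final), then treated with compounds at 15 concentrations for 22hr at 37C; luminescence read with ONE-Glo.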

[16] = qHTS assay to identify small molecule agonists of the androgen receptor (AR) signaling pathway in the presence of an antagonist - cell viability counter screen (AID 1259379); note: nearly all actives have a fitted effect of over 25% in size; note: potency is the fitted concentration of half-maximal effect
In short: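 MDA-kb2 human breast carcinoma cells (stable MMTV-luciferase, AR/GR responsive) were seeded 3,000 cells/well, pre-incubated 5 hr at 37C without CO2, then given 3.0uM nilutamide and compounds at 15 concentrations for 16 hr. Viability was read by CellTiter-Fluor fluorescence.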

[17] = biological target: Estrogen receptor beta (Homo sapiens) (UniProt Q92731); assay: qHTS assay to identify small molecule antagonists of the estrogen receptor beta (ER-beta) signaling pathway (AID 1259378; active = well fitted inhibition curve with a large enough effect in the signal ratio in the repeat runs, not every such curve was filed as active; the % refers to the signal ratio)
In short: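 Antagonist mode: compounds added to beta-lactamase reporter HEK293T ER-beta-UAS cells stimulated with E2 (1nM final), 16 hr at 37C. LiveBLAzer B/G FRET substrate, 2 hours room temperature, fluorescence read-out.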
% is set by controls: 0 for no effect and ±100 for the full control effect.

O=S(=O)(O)c1ccc(O)cc1
inactive: Potency [1] | Potency [2] | Potency [3] | Potency [4] | Potency [5] | outcome [6] | Potency [7] | Potency [8] | Potency [9] | Potency [10] | Potency [11] | outcome [12]

O=C(/C=C/c1ccccc1)OCc1ccccc1
inactive: Potency [1] | Potency [2] | Potency [3] | Potency [4] | Potency [5] | outcome [6] | Potency [7] | Potency [8] | Potency [9] | Potency [13] | Potency [14] | Potency [10] | Potency [11] | Potency [15] | outcome [12]

Nc1ccc(Cl)cc1Cl
inactive: Potency [1] | Potency [2] | Potency [3] | Potency [5] | outcome [6] | Potency [7] | Potency [8] | Potency [9] | Potency [10] | Potency [11] | outcome [12]

CC(=O)c1ccccn1
inactive: Potency [1] | Potency [2] | Potency [5] | outcome [6] | Potency [7] | Potency [8] | Potency [9] | Potency [13] | Potency [10] | Potency [11] | outcome [12]

Cc1ccc(C(=O)c2cc(O)c(O)c([N+](=O)[O-])c2)cc1
54.5 µM (active) and inactive: Potency [8]
inactive: Potency [1] | Potency [2] | PLD induction [4] 0.47% [at 7.66 µM] | Potency [5] | outcome [6] | Potency [7] | Potency [9] | Potency [10] | Potency [11] | outcome [12]
active: Potency [16] 54.5 µM and 29.8 µM

CCCCC(CC)COP(=O)(OCC(CC)CCCC)OCC(CC)CCCC (stereo unspecified)
inactive: Potency [1] | Potency [2] | Potency [5] | outcome [6] | Potency [8] | Potency [9] | Potency [14] | Potency [17] | Potency [16] | Potency [10] | Potency [11] | outcome [12]

COC(=O)C1=C(C)NC(C)=C(C(=O)OCCN(C)Cc2ccccc2)C1c1cccc([N+](=O)[O-])c1 (stereo unspecified)
inactive: Potency [1] | Potency [5] | outcome [6] | Potency [9] | Potency [15] | outcome [12]
active: Potency [2] 54.2 µM | Potency [3] 68.2 µM | Potency [7] 30.5 µM and 11.9 µM | Potency [8] 48.3 µM and 2.37 µM | Potency [13] 68.2 µM | Potency [16] 60.8 µM | Potency [10] 68.2 µM and 29.8 µM | Potency [11] 60.8 µM

Cc1cccc(N(C)C(=S)Oc2ccc3ccccc3c2)c1
inactive: Potency [1] | Potency [2] | Potency [3] | Potency [4] | Potency [5] | outcome [6] | Potency [8] | Potency [9] | Potency [14] | Potency [16] | Potency [11] | outcome [12]
active: Potency [13] 30.6 µM

COc1ccc(C(=O)CC(=O)c2ccc(C(C)(C)C)cc2)cc1
58.7 µM (active) and inactive: Potency [16]
inactive and 75.6 nM (active): Potency [1]
inactive: Potency [2] | Potency [4] | Potency [5] | outcome [6] | Potency [7] | Potency [8] | Potency [9] | Potency [10] | Potency [11] | outcome [12]

CCCCc1oc2ccccc2c1C(=O)c1cc(I)c(OCCN(CC)CC)c(I)c1
active: Potency [4] 10 µM | Potency [16] 43.6 µM and 33.5 µM | Potency [10] 19.5 µM and 29.8 µM | Potency [11] 19.5 µM and 26.6 µM
inactive: Potency [2] | Potency [3] | PLD induction [4] -0.301% [at 7.66 µM] | Potency [5] | outcome [6] | Potency [8] | Potency [9] | Potency [14] | outcome [12]
43.6 µM (active) and inactive: Potency [13]

CN(C)c1nc(N(C)C)nc(N(C)C)n1
inactive: Potency [1] | Potency [2] | Potency [4] | Potency [5] | outcome [6] | Potency [7] | Potency [8] | Potency [9] | Potency [14] | Potency [16] | Potency [10] | Potency [11] | outcome [12]

c1ccc2c(c1)Oc1ccccc1S2
inactive: Potency [1] | Potency [2] | Potency [3] | Potency [5] | outcome [6] | Potency [7] | Potency [8] | Potency [9] | Potency [13] | Potency [14] | Potency [16] | Potency [10] | Potency [11] | Potency [15] | outcome [12]

c1ccc2sc(SSN3CCOCC3)nc2c1
active: Potency [7] 48.5 µM | Potency [8] 54.4 µM | Potency [13] 9.67 µM | Potency [10] 30.6 µM
inactive: Potency [1] | Potency [2] | Potency [3] | Potency [5] | outcome [6] | Potency [9] | Potency [15] | outcome [12]
